Experimental data taken from PubChem BioAssay AID1159580 (chemical genetic matrix, 2015).
In all, about 5,500 compounds went through this assay and about 2,000 (36%) were called active. About 18% were inconclusive and are not listed. No stated cut-off is given here; in the data, active means normalized growth mostly below about 0.91 (no sharp cut-off); inconclusive means no clear call, values can overlap the other calls; inactive means mostly above about 0.92. The list shows a part of the results.

Assay: chemical genetic growth profiling, strain panel (AID 1159580);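 further: tested at 20 µM; growth read once vehicle control cultures reached saturation at 30 °C; 1 = growth at the plate median or of vehicle wells; lower values mean less growth of the strain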
Details: S. cerevisiae deletion strains, growth OD

Measured: normalized growth

O=C(O)CF
inactive: locus YAL013W, strain DEP1, active compounds read low 0.998 | locus YAL021C, strain ccr4, active compounds read low 1.01 | locus YAL026C, strain drs2, active compounds read low 1.02 | locus YAL030W, strain snc1, active compounds read low 1.02 | locus YBL061C, strain skt5, active compounds read low 1.02 | locus YBR009C, strain hhf1, active compounds read low 1.06 | locus YBR021W, strain FUR4, active compounds read low 0.97 | locus YBR023C, strain chs3, active compounds read low 1.03 | locus YBR171W, strain sec66, active compounds read low 1.03 | locus YBR229C, strain ROT2, active compounds read low 0.987 | locus YBR231C, strain swc5, active compounds read low 1.01 | locus YBR279W, strain paf1, active compounds read low 1.03 | locus YCL011C, strain gbp2, active compounds read low 1.03 | locus YCL016C, strain dcc1, active compounds read low 1.04 | locus YCL029C, strain bik1, active compounds read low 0.975 | locus YCL061C, strain MRC1, active compounds read low 1.02 | locus YCL069W, strain vba3, active compounds read low 1.02 | locus YCR088W, strain abp1, active compounds read low 1.02 | locus YDL005C, strain med2, active compounds read low 1.02 | locus YDL035C, strain GPR1, active compounds read low 1 | locus YDL040C, strain nat1, active compounds read low 1.02 | locus YDL074C, strain BRE1, active compounds read low 1.03 | locus YDL101C, strain DUN1, active compounds read low 0.995 | locus YDL134C, strain PPH21, active compounds read low 0.994 | locus YDL185W, strain tfp1, active compounds read low 0.967 | locus YDL192W, strain arf1, active compounds read low 0.98 | locus YDR001C, strain nth1, active compounds read low 1.02 | locus YDR069C, strain doa4, active compounds read low 1 | locus YDR101C, strain arx1, active compounds read low 0.969 | locus YDR137W, strain rgp1, active compounds read low 1.03 | locus YDR150W, strain NUM1, active compounds read low 0.995 | locus YDR159W, strain sac3, active compounds read low 0.997 | locus YDR162C, strain NBP2, active compounds read low 1.03 | locus YDR195W, strain ref2 1 | locus YDR297W, strain sur2, active compounds read low 1.03 | locus YDR318W, strain mcm21, active compounds read low 0.965 | locus YDR334W, strain swr1, active compounds read low 1.03 | locus YDR335W, strain msn5, active compounds read low 1.03 | locus YDR388W, active compounds read low 0.989 | locus YDR392W, strain spt3, active compounds read low 0.981 | locus YDR502C, strain sam2, active compounds read low 0.994 | locus YEL003W, strain gim4, active compounds read low 1.03 | locus YEL037C, strain rad23, active compounds read low 1.03 | locus YEL061C, strain CIN8 (second series), active compounds read low 1.03 | locus YEL061C, strain CIN8, active compounds read low 0.998 | locus YER015W, strain faa2, active compounds read low 1.02 | locus YER016W, strain bim1, active compounds read low 1.01 | locus YER110C, active compounds read low 0.974 | locus YER111C, strain swi4, active compounds read low 1.03 | locus YER155C, strain BEM2 (second series), active compounds read low 1.01 | locus YER155C, strain BEM2, active compounds read low 0.999 | locus YER167W, strain BCK2, active compounds read low 0.985 | locus YFR010W, strain ubp6, active compounds read low 1.03 | locus YGL078C, strain dbp3, active compounds read low 0.99 | locus YGL086W, strain mad1, active compounds read low 0.973 | locus YGL167C, strain pmr1, active compounds read low 1.03 | locus YGL173C, strain kem1, active compounds read low 1.03 | locus YGL227W, strain vid30, active compounds read low 1.02 | locus YGL240W, strain doc1, active compounds read low 1 | locus YGL248W, strain PDE1, active compounds read low 0.992 | locus YGL253W, strain hxk2, active compounds read low 1.01 | locus YGR078C, strain PAC10, active compounds read low 1.03 | locus YGR135W, strain pre9, active compounds read low 1.01 | locus YGR229C, strain SMI1, active compounds read low 1.02 | locus YGR252W, strain gcn5, active compounds read low 0.811 | locus YHR013C, strain ard1, active compounds read low 1.07 | locus YHR027C, strain rpn1, active compounds read low 1.02 | locus YHR030C, strain SLT2, active compounds read low 0.988 | locus YHR079C, strain IRE1 (second series), active compounds read low 0.979 | locus YHR094C, strain hxt1, active compounds read low 0.995 | locus YHR129C, strain ARP1, active compounds read low 0.998 | locus YHR142W, strain chs7, active compounds read low 1.03 | locus YHR200W, strain rpn10, active compounds read low 0.966 | locus YIL066C, strain RNR3, active compounds read low 0.988 | locus YIL073C, strain SPO22, active compounds read low 0.916 | locus YIL125W, strain kgd1, active compounds read low 0.986 | locus YIR030C, strain dcg1, active compounds read low 0.991 | locus YJL092W, strain hpr5, active compounds read low 1.02 | locus YJL095W, strain BCK1 (second series), active compounds read low 1.04 | locus YJL095W, strain BCK1, active compounds read low 1.03 | locus YJL115W, strain asf1, active compounds read low 1.02 | locus YJL129C, strain trk1, active compounds read low 1.05 | locus YJL134W, strain LCB3, active compounds read low 0.986 | locus YJL154C, strain vps35, active compounds read low 1.02 | locus YJL164C, strain tpk1, active compounds read low 1.04 | locus YJL166W, strain qcr8, active compounds read low 1 | locus YJL168C, strain set2, active compounds read low 0.986 | locus YJL187C, strain SWE1 (second series), active compounds read low 1.01 | locus YJL187C, strain SWE1, active compounds read low 1.02
